Bioassay records as filed in PubChem BioAssay.
PNC assembly inh: blocks assembly of the perinucleolar compartment | 3.1% of 140,000 active | activity change (PNC), negative = inhibition, % at 10 µM | PC3M PTB-GFP, PNC prevalence imaging, 16 h; active compounds read low | AID 2417;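 active means readout at or below -70, meaning at least 70% loss of cells showing the perinucleolar compartment, a nuclear body marking cancer cells; inconclusive means readout between -30 and a set limit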;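 further: plate controls were DMSO wells for no effect and camptothecin positive control wells for full effect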
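Compounds are pinned in duplicate onto adhered PC3M cells stably expressing GFP-tagged PTB and incubated 16 h at 37 C. Cells are then fixed, nuclei stained with Hoechst, and PNC-positive cells counted.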
HPGD block: HPGD (human) dehydrogenase inhibition. P15428. purified HPGD, NADH fluorescence kinetic, PGE2 substrate. Potency, µM, inactives show at the top dose activity change, negative = inhibition, hits mostly inhibitors. 4.3% of 150,000 active; further: potency means the concentration at half of the fitted maximal effect
Target sequence (P15428 whole entry, looked up): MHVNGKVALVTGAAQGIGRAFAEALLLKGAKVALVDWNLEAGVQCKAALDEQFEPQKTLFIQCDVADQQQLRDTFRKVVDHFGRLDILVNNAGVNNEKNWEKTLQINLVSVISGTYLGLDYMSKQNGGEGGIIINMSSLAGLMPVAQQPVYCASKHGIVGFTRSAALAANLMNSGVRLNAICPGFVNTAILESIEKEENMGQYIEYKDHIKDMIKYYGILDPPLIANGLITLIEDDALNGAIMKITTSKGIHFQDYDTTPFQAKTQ
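NADH formation kinetics: reaction with 30 uM PGE2 and 1 mM NAD+ (final), 20 nM enzyme, Tris-HCl pH 8 with Tween 20, after 15 min compound preincubation at room temperature. Fluorescence change, last versus first of five reads.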
IMPase inh: cell-permeable inhibitors of inositol monophosphatase (IMPase) | P97697 | CHO-M1 cells, IP1 accumulation, HTRF TR-FRET ratio | inhibition (IP1 accumulation), % at 46.1 µM | 120,000 tested, under 10 active | AID 901; active means well fitted curve in the direction sought with a large enough effect in the signal ratio, not every such curve was filed as active; inconclusive means small, poorly fitted or top-dose-only effect, or a change in a side signal; inactive means no such curve, though single readings can be large or run the other way; the % refers to the signal ratio;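 further: cells stimulated with carbachol in lithium chloride buffer; plate controls were DMSO basal wells for no effect and reference inhibitor wells for full effect; higher means more IMPase inhibition seen as more IP1 and lower FRET ratio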
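Elevated IP1 in lysates lowers TR-FRET signal (665/620 ratio and 620 channel reported). Cells were CHO-M1, given carbachol (50 uM as added) plus 50mM LiCl, pH 7.4, 30 min, 37C; compounds titrated up to 46 uM; AC50 by Hill equation.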
ALDH1A1 inh: blocks purified human ALDH1A1 activity | Purified ALDH1A1, NADH fluorescence, propionaldehyde substrate | Potency, µM (doses to about 75.3 µM), for the others: at the top dose activity, negative = inhibition, hits mostly inhibitors | 7.3% of 220,000 active | AID 1030;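 further: potency means the concentration at half of the fitted maximal effect; plate controls were no enzyme wells and a reference inhibitor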
Target sequence (P00352 whole entry, looked up): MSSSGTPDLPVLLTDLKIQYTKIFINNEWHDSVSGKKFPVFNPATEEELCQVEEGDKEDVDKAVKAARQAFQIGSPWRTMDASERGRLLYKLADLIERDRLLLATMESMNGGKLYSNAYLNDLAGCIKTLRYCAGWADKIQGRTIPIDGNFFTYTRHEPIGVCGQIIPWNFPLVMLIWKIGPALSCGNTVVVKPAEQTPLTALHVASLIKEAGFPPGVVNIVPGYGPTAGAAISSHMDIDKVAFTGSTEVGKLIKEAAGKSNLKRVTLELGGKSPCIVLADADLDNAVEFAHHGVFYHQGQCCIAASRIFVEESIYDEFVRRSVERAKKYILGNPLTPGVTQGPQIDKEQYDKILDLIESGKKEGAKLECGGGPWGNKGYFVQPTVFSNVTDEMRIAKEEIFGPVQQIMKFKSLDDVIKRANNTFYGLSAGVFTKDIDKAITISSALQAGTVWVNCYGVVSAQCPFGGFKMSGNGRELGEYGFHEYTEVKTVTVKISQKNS
IMPase Li cell: cell-permeable IMPase inhibitors with lithium potentiation | CHO-M1 cells, IP1 TR-FRET (IP-One), carbachol + lithium | Potency, µM (titrated, usually from 59.4 µM), for the others: at the highest dose activity, negative = IMPase inhibition, hits mostly inhibitors | 0.35% of 210,000 active; active means well fitted inhibition curve with a large enough effect; inconclusive means small, poorly fitted or top-dose-only effect; inactive means no such curve, though single readings can be large or run the other way;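 further: IP1 builds up when IMPase is blocked and the TR-FRET signal falls; potency means the concentration at half of the fitted maximal effect; plate controls were basal vehicle for no effect and high inhibitor control for full effect; nearly all actives have a fitted effect of over 50% in size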
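CHO-M1, 2000 cells/well, 16–30 h culture; cpd + low Li+, 30 min 37C; lysis with d2-IP1/Eu-anti-IP1 Ab, 10 min RT; TR-FRET 665/620 ratio and 620 channel; AC50 via Hill.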
An asterisk follows results filed as active; ? = inconclusive; . = not tested or not shown; [ ] = remark or other dose. Compounds with a hit are over-represented: about 11% of the library has one in this group of screens. Unless noted, the call rests on the fitted dose curve; in most records, active means well fitted inhibition curve with a large enough effect (not every such curve was filed as active); inconclusive means small, poorly fitted or top-dose-only effect, or another doubt; inactive means no such curve, though single readings can be large or run the other way. Unless noted, on the % scale 0 is the no-effect control and ±100 the full control effect.

SMILES	PNC assembly inh	HPGD block	IMPase inh	ALDH1A1 inh	IMPase Li cell
CC(NC(=O)Cn1nnc(-c2ccncc2)n1)c1ccccc1 (configuration not stated)	10	-16%	6	-4%	13%
COc1cccc(OCCn2c(-c3ccc(Cl)cc3)nc3ccccc3c2=O)c1	.	.	14	.	.
CCN1CCC(O)([C@H](C(=O)O)c2ccccc2)CC1	.	1%	.	-15%[13.5 µM]	-2%
COc1ccc(C2=Nn3c(nnc3-c3ccco3)SC2)cc1OC	-7	?	12	?	18%[38.3 µM]
COc1ccccc1CNc1cc(-c2cccc(C#N)c2)ncn1	.	.	.	?	15%
O=C(Nc1nc2c(s1)CCCC2)c1cccs1	-1	-25%	-6	-5%	13%[38.3 µM]
Cc1ccc(OCC2Cn3c(nc4c3c(=O)[nH]c(=O)n4C)O2)cc1 (configuration not stated)	-103*	-6%	6	15%	0%
O=C(CSc1nc2cc(Cl)ccc2s1)c1cc2ccccc2o1	-24	?	-1	28µM*	25%[38.3 µM]
Cc1ccc(C(=O)c2cc([N+](=O)[O-])ccc2N2CC(C)OC(C)C2)cc1 (configuration not stated)	-18	-5%	-11	?	13%
O=C1CN(C(=O)CCCc2c[nH]c3ccccc23)c2ccccc2N1	-12	?	7	-5%	8%[38.3 µM]
O=C(Nc1ncn[nH]1)c1ccc(S(=O)(=O)N2CCOCC2)cc1	.	.	.	-14%	6%
COc1ccc(C(CNC(=O)c2ccc(S(=O)(=O)N(C)C)cc2)N2CCCCC2)cc1 (configuration not stated)	.	.	.	10µM*	15%
CN(C)/N=C/C=C1\CCC/C(=C\c2ccc(F)c(F)c2)C1=O	.	.	.	?	19%
c1ccc(-c2csc(Nc3cccnc3)n2)nc1	-9	-5%	4	3%	19%[38.3 µM]
Cc1cc(NCCCCO)n2c(nc3ccccc32)c1C#N	?	?	-5[1.84 µM]	?	-1%[38.3 µM]
FC(F)(F)c1ccccc1-c1nccc(-n2ccnc2)n1	.	.	.	?	13%
CN1CCN(c2ncc3nc(-c4cccc(C#N)c4)c(=O)n(C)c3n2)CC1	.	.	.	?	8%
Cc1ccccc1-n1nnnc1SCC(N)=O	15	-16%	6	?	14%[38.3 µM]
CCc1nnc(NC(=O)NCN2C(=O)C3C4C=CC(C4)C3C2=O)s1 (configuration not stated)	14	8%	1	-9%	7%[38.3 µM]
COC(=O)COc1ccc(S(=O)(=O)NCc2ccco2)cc1Cl	-103*	-8%	-2	4%	17%[38.3 µM]
Cc1ccc(C(=O)c2oc3ccccc3c2NC(=O)C(C)Oc2ccccc2Cl)cc1 (configuration not stated)	.	.	-1	.	.
COc1cc(/C=N/NC(=O)c2ccc(-c3ccccc3)cc2)cc(OC)c1OC	29	?	.	?	-6%
O=C(COC(=O)c1ccc2c(c1)S(=O)(=O)c1ccccc1C2=O)NC1CC1	.	.	.	14µM*	5%
Nc1c(-c2ccc(Cl)cc2)cnc2ncnn12	-109*	-13%	1	18%	7%[38.3 µM]
COc1ccc(NC(=O)CCS(=O)(=O)c2cccc3nonc23)c(OC)c1	?	-1%	-4	?	13%[38.3 µM]
SMILES	PNC assembly inh	HPGD block	IMPase inh	ALDH1A1 inh	IMPase Li cell
COC(=O)c1ccc(CNC(=O)COC(=O)CCC2CCCC2)cc1	11	-21%	.	-13%	6%
COc1cccc2c(=O)n(CC(=O)N3CCCc4ccccc43)ccc12	17	-10%	0	10µM*	-8%[38.3 µM]
C[C@@H]1CC[C@H]2C(=O)N3[C@@H](CC[C@@H](C)[C@@H]3c3ccc(Br)cc3)C(=O)N2[C@@H]1c1ccc(Br)cc1	.	.	.	-9%[13.5 µM]	.
COc1cc(/C=C(\C#N)c2[nH]nc(N)c2C#N)cc(OC)c1O	6	16µM*	16	-7%	49%[38.3 µM]
CC(N)(C(=O)O)c1cccc(CC(=O)O)c1 (configuration not stated)	.	.	.	-7%	2%
C=CC(C)(O)CC1[C@@]2(C)CCCC(C)(C)C2CC[C@]1(C)O (some centres not stated)	.	-4%	.	1%	-7%
CCCCn1c(SCC2CCCO2)nc2cc(S(N)(=O)=O)ccc21 (configuration not stated)	-26	-1%	4	-4%	23%[38.3 µM]
COc1cc(/C=C2/SC(=S)N(c3ccccc3)C2=O)ccc1Oc1nc(N2CCOCC2)nc(N2CCOCC2)n1	?	-14%	12	0.4µM*	59%
NNC(=O)CSc1nc(-c2ccccc2)nc2c1CCCC2	.	.	.	2µM*	3%
O=C1C2C3C=CC(CC3)C2C(=O)N1/N=C/c1ccc(O)cc1 (configuration not stated)	7	28µM*	7	?	16%[38.3 µM]
Cn1c(-c2ccccc2)cnc1NCc1cc2c(cc1[N+](=O)[O-])OCO2	14	-16%	.	13µM*	8%
C/C(Cn1nnc([N+](=O)[O-])n1)=N\NC(=O)c1ccc(Cl)c(Cl)c1	15	-8%	1	28µM*	5%[38.3 µM]
COc1ccc(NC(=O)N2CCCC3(CCN(S(=O)(=O)c4ccccc4)CC3)C2)cc1	.	-7%	.	14µM*	16%
Cc1ccc(C2=NN(C(=O)C3CCCO3)C(c3ccco3)C2)cc1 (configuration not stated)	.	.	.	-3%	4%
C#CCOCCOCCOCCNc1nc(N2CCN(C(=O)[C@H](CCCCN)n3cc([C@@H](N)C(C)CC)nn3)CC2)nc(N2CCN(C(=O)[C@H](CCCCN)n3cc([C@@H](N)CO)nn3)CC2)n1 (some centres not stated)	.	.	.	?	-1%
COC(=O)n1c(=S)oc2cc(Cl)ccc21	?	22µM*	10	14µM*	18%[38.3 µM]
Cc1cc2cc(C)c(NCCNC(=O)c3cccs3)nc2cc1C	.	.	.	?	-13%
CSc1cnn(-c2ccccc2)c(=O)c1SC	-21	-20%	?	?	11µM*
CCOc1ccc(/C=C/C2=Cc3c(sc(NC(=O)CSc4n[nH]c(N)n4)c3C#N)C(C)(C)C2)cc1	13	?	4	25µM*	-4%[38.3 µM]
CCCCC1=CC2=C(OC(C)=O)C(=O)C(C)(OC(=O)C3CCCC3)C(=O)C2=CO1 (configuration not stated)	.	-21%	.	-4%	-8%
CCN(CC(=O)Nc1cc(C)nn1-c1nc(C)cc(C)n1)Cc1ccccc1	17	0%	2	20µM*	4%[38.3 µM]
CCOc1ccccc1C1CC(=O)Nc2cc3c(cc21)OCCO3 (configuration not stated)	-86*	-22%	6	-9%	16%[38.3 µM]
COCCN(CCOC)S(=O)(=O)c1ccc(C(=O)Nc2sc3c(c2C(N)=O)CCCCC3)cc1	-119*	?	11	?	2%
O=C(CCS(=O)(=O)c1cccs1)Nc1ccc(C(=O)NC2CCCC2)cc1	.	.	.	2%	3%
CCC(C)NC(=O)Cn1c(=O)n(Cc2ccc(C(=O)NCCCOC)cc2)c(=O)c2ccccc21 (configuration not stated)	.	.	5	.	.
COc1ccc(NS(=O)(=O)c2cc(NC(=O)c3ccco3)ccc2N2CCCC2)cc1	-18	-7%	-2	?	15%
Cc1ccc(C(=O)NN2C(=O)CSC2=S)cc1	-84*	-12%	.	1%	-5%
COc1nn(CC(=O)N2N=C(C(F)F)CC2(O)C(F)F)cc1[N+](=O)[O-] (configuration not stated)	-90*	-18%	0	6%	-1%
COC(=O)c1ccc(C(=S)N2CCCCC2)cc1	.	.	.	-6%	1%
S=c1[nH]nc(-c2cccnc2)n1/N=C/c1ccc(Br)s1	-9	16µM*	.	?	0%
